Whole data set: some 33,000 sequences, median “E-score (-0.5 to 0.5)” near -0.035, cut for the highest 2% near 0.34. This is one part of a sample in which the highest values are shown more often than they occur.
These sequences were tested against T1, Mot3 (UniProt P54785) (assay: PBM E-score (8-mer binding enrichment) (E-score (-0.5 to 0.5)); higher = stronger / more preferred TF binding). Settings: protein concentration: 200 nM; construct: GST-full length.
T1 sequence: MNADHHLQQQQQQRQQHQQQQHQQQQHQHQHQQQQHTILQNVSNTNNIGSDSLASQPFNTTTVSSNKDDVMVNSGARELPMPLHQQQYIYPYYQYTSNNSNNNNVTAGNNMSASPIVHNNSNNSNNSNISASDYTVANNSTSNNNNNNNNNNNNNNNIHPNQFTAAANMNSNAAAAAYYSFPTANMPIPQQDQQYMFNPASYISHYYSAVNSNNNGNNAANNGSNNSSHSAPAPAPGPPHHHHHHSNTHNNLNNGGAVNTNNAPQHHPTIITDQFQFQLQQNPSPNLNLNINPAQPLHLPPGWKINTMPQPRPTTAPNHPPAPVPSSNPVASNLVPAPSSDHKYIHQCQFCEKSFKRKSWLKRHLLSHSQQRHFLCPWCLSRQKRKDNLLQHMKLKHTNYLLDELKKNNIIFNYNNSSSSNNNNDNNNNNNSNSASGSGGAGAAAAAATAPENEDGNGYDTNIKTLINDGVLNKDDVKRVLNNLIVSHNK
Experimental: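 Universal 'all 10-mer' protein binding microarrays (Agilent AMADID 015681) probed with GST-tagged S. cerevisiae TFs (full-length or DBD) made by in vitro transcription/translation (PURExpress), about 100-200 nM. Bound TF was detected with fluorescent anti-GST. Each ungapped 8-mer (which stands for itself and its reverse complement) is scored by the PBM enrichment score (E-score), a modified Wilcoxon-Mann-Whitney statistic from -0.5 to +0.5, computed with the Universal PBM Analysis Suite. Scale: above 0.35 generally sequence-specific binding.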

Sequence	PBM E-score
CTCAGGCC	-0.129
GACTTGCC	0.127
CGTAGGCC	-0.0263
AAGGCGCT	0.353
ATGCCTGA	0.376
AAGTTCAT	-0.132
CATGTACG	0.239
GGCGTAAA	0.146
TCCAGGGA	-0.212
ATCATGTG	0.198
ATCCGGTG	0.0537
TAAAGGTA	0.382
AGACAGAT	-0.0373
AATACACA	0.389
AAACGTGC	0.118
CGGCAACG	-0.0123
GAAGGTAA	0.397
ATGGGAGC	-0.193
GGTACATA	0.238
AAGTGCCC	-0.177
ATGGTTGA	-0.153
AATTGCCG	-0.145

Sequence	PBM E-score
GTGCCTAA	0.49
CGTAGCGA	-0.285
ACCCAGCC	-0.259
GAAAAGCC	-0.338
GTGTACAC	0.344
CTTGCCGC	-0.231
GTAGGCTA	0.226
ACGCATCG	-0.0642
ACAAGGCA	0.449
CGGCACAC	-0.21
ATGCCTAG	0.199
AATTGGTA	0.113
CGGTACAC	0.00913
AAGGAAAT	0.426
CTGTTTTA	0.0859
CCTCTAGA	-0.0256
AGGGCAAG	0.13
TACCTTCA	0.376
GGCATGTA	0.376
CACTGTGA	-0.103
GATACACA	0.14
CTACAGGC	0.354

Sequence	PBM E-score
GGGCGTAA	0.135
AGTGCCAA	-0.0129
AATTACAA	0.362
GGAGAAAC	-0.149
GAGATTGA	-0.0729
CAGGAATG	-0.0291
GGGAACCC	-0.279
AAAAGGCG	0.278
CGAAGGAC	-0.03
CACTGGCC	-0.267
CTTCAAGC	-0.0397
ATTGCCAG	-0.156
CTACAGAC	0.0592
AGTCTGAA	-0.204
ATAGGTGG	0.0389
CGGGTACC	0.0123
AACACACT	0.22
CAGTGTAC	0.0758
CCTTTACG	0.172
CGGCACAG	-0.274
ACAAATCT	0.103
GAGCGCAC	-0.307

Sequence	PBM E-score
ATTACATC	0.356
AAGGCTCG	0.235
ATTGCCTA	0.482
CTAGGCCC	-0.21
GGAAGGCC	-0.214
ACCTGTTA	0.167
AACACGGA	0.252
ATCTGAAA	-0.0689
CACGGATG	0.0568
AATGCCTC	-0.0227
AGTGTAAG	0.00213
ATTACAAT	0.299
ACACGCTA	0.356
GGGTACCC	-0.304
CGACCCTA	-0.148
CTAGGCAG	-0.0742
CGTGTACA	0.388
AGGGTAGG	0.0464
AGATAGCG	-0.0829
CTACTGTC	-0.103
ACGTGTAA	0.414
GAAGGAAC	0.468

Source: the supplement of paper PMC3334620
